Screening results: PubChem BioAssay, several laboratories
ERa SRC1 inh: blocks coactivator binding to human estrogen receptor alpha | P03372 | TR-FRET ER-alpha LBD / SRC-1 peptide, estradiol-bound | inhibition, % at 25.6 µM | 86,000 tested, 1.7% active; in the data active = inhibition above about 50%;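 also: 0% = receptor plus peptide control and 100% = peptide only without receptor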
ERa SRC1 pot: enhances coactivator binding to human estrogen receptor alpha; coactivator binding (% of control), % at 25.6 µM; TR-FRET ERalpha-LBD/SRC-Cy5 coactivator binding, 2 h; 100 = basal binding, no effect; P03372; 86,000 tested, 1.3% active; in the data active = activity above about 200%;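 also: binding measured in presence of low estradiol as agonist stimulus; 0% = peptide alone without receptor and 100% = receptor with peptide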
Candida biofilm: kills Candida albicans biofilms | AID 834 | C. albicans biofilm + clotrimazole, Alamar Blue | inhibition, % at 6 µM | 85,000 tested, 0.14% active;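 active = inhibition above 20%; inactive = inhibition below 20%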;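 also: preformed 24 hr biofilms exposed to compound for 48 hr; 0% = biofilm without compound and 100% = blank killed by clotrimazole plus chlorhexidine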
Smad3 FoxH1 inh: inhibitors of human Smad3 transcription factor binding. P84022. TR-FRET Smad3/Dy647-FoxH1 peptide binding, europium anti-His. inhibition, % at 25 µM. 88,000 tested, 0.29% active. AID 630;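 active = compounds that reduce the energy-transfer binding signal between the protein and its labelled peptide by more than half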;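 also: 0% = Smad3 plus labelled peptide maximal FRET and 100% = peptide-only background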
Target sequence (P84022 whole entry, looked up): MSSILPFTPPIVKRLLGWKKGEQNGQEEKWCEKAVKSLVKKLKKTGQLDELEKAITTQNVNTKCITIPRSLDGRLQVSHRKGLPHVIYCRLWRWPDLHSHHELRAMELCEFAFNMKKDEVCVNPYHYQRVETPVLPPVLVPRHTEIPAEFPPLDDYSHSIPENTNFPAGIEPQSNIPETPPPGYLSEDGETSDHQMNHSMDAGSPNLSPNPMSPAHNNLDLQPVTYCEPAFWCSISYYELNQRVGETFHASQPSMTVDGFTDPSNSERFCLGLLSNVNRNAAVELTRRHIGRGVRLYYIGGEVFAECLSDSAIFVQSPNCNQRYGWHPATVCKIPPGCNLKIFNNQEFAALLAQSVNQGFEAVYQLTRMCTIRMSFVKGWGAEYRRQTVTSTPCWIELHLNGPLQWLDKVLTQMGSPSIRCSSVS
MT1-MMP txn act: activates MT1-MMP transcription; HT1080 MT1-MMP promoter luciferase reporter, luminescence, overnight; stronger effect = higher value; activation factor at 10 µM; 86,000 tested, 0.16% active;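 active = activation factor of at least 2 for MT1-MMP transcription at 10 µM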
ERb coact inh: ER-beta (human) coactivator binding inhibition. Q92731. TR-FRET ER-beta LBD / SRC1-Cy5 peptide binding; receptor agonist-loaded with 1 µM estradiol. inhibition, % at 25.6 µM. 86,000 tested, 1.3% active. AID 633;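 active = compounds whose percent inhibition of the receptor-coactivator binding signal exceeds about 50% in the single-dose screen, limit read from the data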;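 also: 0% = receptor plus peptide wells without compound and 100% = peptide-only wells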
Active calls of the source: *; · = no result given; [ ] = another dose, or the depositor's remark. Rows were chosen to be rich in hits. Some 3.8% of all compounds tested hit in one or more screens of this group.

SMILES	ERa SRC1 inh	ERa SRC1 pot	Candida biofilm	Smad3 FoxH1 inh	MT1-MMP txn act	ERb coact inh
Cc1cccc(Cl)c1NC[C@H](O)CN1CCN(C)CC1	·	·	·	-0.3	·	·
CCOc1ccc(-c2nnn(CC(=O)NCc3ccc(F)cc3)n2)cc1OCC	1.4	115.0	-0.8	1.9	1.2	4.0
CCOC(=O)CNC(=O)C(Cc1ccccc1)NS(=O)(=O)c1ccc2c(c1)CCC(=O)N2 (configuration not stated)	-3.0	100.7	·	4.8	0.9	85.9*
Cc1ccc(S(=O)(=O)/N=C(\CCl)N2CCOCC2)cc1	·	·	4.3	·	0.8	·
COC(=O)c1ccccc1NC(=O)c1ccc(Cn2cc(Cl)cn2)o1	16.9	75.2	6.3	1.6	1.2	1.7
COC(=O)c1ccc(CSc2ncn[nH]2)o1	-7.5	106.6	7.4	4.0	1.2	86.4*[fluorescence artefact?]
C=CCc1cccc(/C=N/n2cnnc2)c1O	·	·	·	·	0.9	·
Cc1ccc(OCc2nnc(SCC(=O)Nc3sc(C)c(C)c3C#N)n2C)cc1	15.1	249.7*	8.7	8.6	1	10.2
CC1(C)Cc2c(ccc3ccccc23)C(c2cc3ccccc3oc2=O)=N1	59.5*[fluorescence artefact?]	72.8	10.1	6.0	1.1	18.3
O=C(COC(=O)CCCN1C(=O)c2ccccc2C1=O)Nc1ncc(Cl)cc1Cl	69.2*[fluorescence artefact?]	48.5	8.9	6.6	0.9	58.3*[fluorescence artefact?]
CCc1nnc(NC(=O)CSc2nnc(-c3ccccc3NC(=O)c3ccccc3)o2)s1	21.7	285.2*[fluorescence artefact?]	9.8	35.2	0.9	30.6
CCC(C)c1ccc2oc(-c3ccc(NC(=O)Cn4cnc5c(=O)n(C)c(=O)n(C)c54)cc3)nc2c1 (configuration not stated)	71.8*[fluorescence artefact?]	99.2	2.4	5.7	1.4	42.7
CCOC(=O)[C@]1(CC(=O)O)CCCC1=O	·	·	·	10.0	·	·
FC(F)(F)c1cnc(Nc2ccc(N3CCOCC3)cc2)c(Cl)c1	63.1*[fluorescence artefact?]	60.6	-1.7	-10.6	1.3	86.2*[fluorescence artefact?]
CCOc1ccccc1OCC(=O)Nc1ccc(N2CCCCC2)cc1	11.1	93.6	3.1	1.5	1.3	14.8
COc1ccc(C)cc1NC(=O)C1CC(=O)N(Cc2ccco2)C1 (configuration not stated)	-1.7	116.5	6.5	25.6	1.1	0.2
CCCCNc1c(CN)cnc2cc(Cl)ccc12	·	·	·	4.8	·	·
COc1ccccc1/C=c1\sc2nc(-c3cccs3)nn2c1=O	3.1	76.0	7.5	-2.3	1.2	17.3
O=C(O)[C@@H]1[C@H](C(=O)NCc2ccccn2)[C@@H]2C=C[C@H]1O2	·	·	·	-2.2	·	·
COc1ccc(NC(=O)Cn2nnc(-c3ccccc3NC(=O)c3cccs3)n2)cc1	32.8	237.5*[fluorescence artefact?]	5.2	0.5	1	30.3
CCC(Sc1nc(C)cc(C)n1)C(=O)Nc1ccc(Cl)cn1 (configuration not stated)	-4.2	113.0	-3.9	-0.7	2*	-5.9
Cc1ccc(OCC(=O)Nc2ccc(N3CCCC3)cc2)cc1C	98.7*[fluorescence artefact?]	-2.1	3.9	10.5	1.1	81.6*[fluorescence artefact?]
Nc1c(Cl)cc(Cl)cc1C(=O)OCC(=O)NC1CC1	39.7	59.2	2.0	4.3	1.2	55.1*
N#CCSc1ncnc2sc3c(c12)CCC3	42.0	75.4	9.1	-3.9	1.5	44.2
CCn1c(CCNC(=O)c2ccc(F)cc2)nc2ccccc21	-4.7	112.3	9.4	-11.8	·	-10.0
SMILES	ERa SRC1 inh	ERa SRC1 pot	Candida biofilm	Smad3 FoxH1 inh	MT1-MMP txn act	ERb coact inh
COC(=O)[C@H](Cc1ccccc1)NC(=O)[C@]1(C)C[C@H]1[C@H](NC(=O)OCc1ccccc1)c1ccccc1	·	·	·	·	1.1	·
O=C(Cn1nnc(-c2ccccc2NC(=O)c2ccco2)n1)Nc1ccccc1	59.7*[fluorescence artefact?]	286.3*[fluorescence artefact?]	3.3	15.8	1	42.6
COC(=O)c1ccc(C(=O)OC)c(NC(=O)CN(c2ccc3c(c2)OCO3)S(C)(=O)=O)c1	-2.8	99.0	-1.5	13.0	1.1	-6.2
O=C(CCn1nnc2ccccc21)Nc1nnc(-c2ccccc2F)s1	9.9	248.2*	-0.6	-11.4	1.1	-0.8
CCC(=O)Nc1ncnc2ncn(C(=O)CC)c12	·	·	·	1.2	·	·
O=C(O)CCc1ccc(-c2ccccc2)[nH]1	·	·	·	1.4	·	·
CCOc1ccccc1-n1nnnc1SCC(=O)NC(=O)NCc1ccco1	76.8*[fluorescence artefact?]	48.5	-4.2	5.2	1.1	61.7*
c1ccc(Nc2nc(-c3cccs3)cs2)nc1	·	·	·	·	0.8	·
Cc1nnc(SCC(N)=O)n1CCc1ccccc1	1.5	87.7	6.2	-6.8	1.2	7.4
CC(C)[C@]1(Cl)CC[C@H]2[C@]3(C)CCC[C@@](C)(C(=O)O)[C@H]3C[C@@H](Cl)[C@]2(Cl)[C@H]1Cl	·	·	·	37.4	·	·
Cc1cc(=O)[nH]c(SCC(=O)Nc2ccc(C(=O)O)cc2)n1	-5.7	93.8	2.1	-9.2	1.3	-5.2
COc1cccc(C(=O)NCC(c2cccnc2)N2CCN(c3ccccc3OC)CC2)c1 (configuration not stated)	·	·	·	·	1	·
O=C(CSc1nnc(-c2cccs2)n1-c1ccccc1)N1CCCc2ccccc21	16.2	889.5*[fluorescence artefact?]	1.4	-4.6	1	-42.6
CCCOc1ccc(Cc2nn3c(=O)/c(=C/c4ccco4)sc3nc2=O)cc1	38.2	92.1	5.3	12.3	1.1	15.8
CCCc1cc2c(n1CCc1ccc(Cl)cc1)C(C)C1CN(C(=O)c3ccccc3)C(C)(C(=O)OC)C21 (configuration not stated)	·	·	·	·	1	·
Cc1ccc(-c2nc(NC(=O)CSc3nnc4scc(-c5ccccc5)n34)ns2)cc1	24.3	203.2*[fluorescence artefact?]	6.2	-7.7	1.1	-4.5
O=C(Nc1nc(-c2cccs2)cs1)c1ccc(S(=O)(=O)N2CCCCC2)cc1	-2.2	234.9*	12.9	-7.1	1.1	-4.4
CCOc1cccc2cc(C(=O)NCc3cccnc3)c(=O)oc12	3.6	174.3	8.5	-2.0	1.1	-1.2
Cc1ccc(CCNC(=O)c2coc3nc4ccccc4nc23)cc1	-23.9	290.0*[fluorescence artefact?]	5.8	8.2	1.2	-5.5
CCOc1cc(-n2cnnn2)c(OCC)cc1NC(=O)c1cnccn1	54.5*	137.5	2.8	16.1	1	25.8
Cc1ccccc1Nc1nnc(SCC(=O)NC(=O)NCc2ccco2)s1	75.1*	102.4	·	4.5	1.2	56.3*[fluorescence artefact?]
CS[C@@]12C(=O)C[C@@]3(C)[C@@H](CC[C@@]3(O)C(=O)CO)[C@H]1CCC1=CC(=O)CC[C@]12C	·	·	·	-11.2	·	·
CC(C)COC(=O)c1cc(-c2ccc(/C=N/n3cnnc3)o2)ccc1Cl	3.1	98.0	2.8	8.9	1.2	4.1
